Results taken from article PMC10338342.

Assays:
Histone H2B type 1-J = Histone H2B type 1-J (UniProt P06899); assay: cross-link between two proteins; cross-linking mass spectrometry
Histone H3.1 = Histone H3.1 (UniProt P68431); assay: as above
Histone H4 = Histone H4 (UniProt P62805); assay: as above
Protein max = Protein max (UniProt P61244); assay: cross-link between two proteins; cross-linking mass spectrometry; other
Chain of Protein max (P61244 whole entry): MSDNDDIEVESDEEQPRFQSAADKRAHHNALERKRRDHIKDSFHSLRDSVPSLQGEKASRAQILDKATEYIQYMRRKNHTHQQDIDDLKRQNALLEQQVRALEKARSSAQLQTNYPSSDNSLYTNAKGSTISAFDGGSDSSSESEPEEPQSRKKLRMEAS

Chain of Myc proto-oncogene protein, P01106 (P01106 whole entry): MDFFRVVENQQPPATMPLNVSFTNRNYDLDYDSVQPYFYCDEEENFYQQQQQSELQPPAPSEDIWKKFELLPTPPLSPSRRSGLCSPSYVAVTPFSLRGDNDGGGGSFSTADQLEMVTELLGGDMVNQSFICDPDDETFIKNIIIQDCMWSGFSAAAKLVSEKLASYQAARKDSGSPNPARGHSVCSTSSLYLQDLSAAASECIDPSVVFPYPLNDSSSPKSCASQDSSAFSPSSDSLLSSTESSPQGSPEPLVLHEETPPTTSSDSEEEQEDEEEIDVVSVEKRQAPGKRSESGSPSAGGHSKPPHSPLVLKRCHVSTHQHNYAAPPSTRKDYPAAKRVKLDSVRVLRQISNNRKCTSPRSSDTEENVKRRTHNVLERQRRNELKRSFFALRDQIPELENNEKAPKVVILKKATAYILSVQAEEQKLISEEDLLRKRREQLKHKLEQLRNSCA

Substance | listed as a hit (Histone H2B type 1-J) | listed as a hit (Histone H3.1) | listed as a hit (Histone H4) | listed as a hit (Protein max)
Histone H2A type 1-B/E, P04908 | yes | yes | yes | –
Histone H2B type 1-J, P06899 | – | yes | yes | –
Myc proto-oncogene protein, P01106 | – | – | – | yes
